aSyn 5UTR act: Activators working through SNCA 5'UTR binding (MLPCN); activity score, % (tested at 7.5 µM), hits read low; alpha-synuclein 5'UTR reporter, activators screen; 300,000 compounds, 7.1% hits; in the data active means activity score below about -60%
An asterisk follows results filed as active. Not all results are given here.

SMILES	aSyn 5UTR act
COC(=O)c1sccc1NC(=O)/C=C/c1c(Cl)cccc1Cl	-139*
COc1ccc(C(NC(C)=O)c2ccc3cccnc3c2O)c(OC)c1 (stereo unspecified)	83
CC(C)c1ccc(N(C(=O)c2cc3ccccc3oc2=O)C2C=CS(=O)(=O)C2)cc1 (stereo unspecified)	-122*
COc1cccc(OCc2cc(C(=O)N(C)CCOc3ccc(C)cc3)no2)c1	-133*
Cn1cc(Br)c(C(=O)NNC(=O)c2ccc(Cl)cc2)n1	-94*
O=C(c1cc2ccccn2n1)N1CCN(Cc2ccccc2)CC1	-113*
Cc1onc(-c2ccccc2Cl)c1C(=O)Nc1nc2c(s1)CCCC2	-121*
O=C(CCCN1C(=O)/C(=C/c2ccc3c(c2)OCO3)SC1=S)Nc1cccc(C(=O)O)c1	73
O=[N+]([O-])c1ccc(-c2cn3c(n2)SCC3)cc1	-81*
Cc1cc(C)c(C#N)c(SCC(=O)Nc2nonc2N)n1	-87*
Cc1csc(NC(=O)c2ccc(Br)s2)n1	-102*
CCOC(=O)N/N=C\C=C\c1ccc2c(c1)OCO2	-121*
Cc1ccc2nc(-c3ccc(-c4cccc(Cl)c4)cc3)c(NCc3ccccc3)n2c1	-68*
CC(C)c1ccc(NC(=O)c2cccnc2)cc1	-247*
O=C(Nc1ccc(N2CCOCC2)cc1)Nc1ccc(Cl)c(Cl)c1	-139*
Cc1cccc(-c2cc3nc(-c4ccccc4)cc(=O)n3[nH]2)c1	-103*
O=C(Nc1ccc(Br)c(Cl)c1)c1ccco1	-162*
CCOC(=O)Nc1nc(-c2ccccc2)c(C(=O)c2ccc(Cl)cc2)s1	114
CC(C)n1nnnc1SCC(=O)c1ccc2c(c1)OCCO2	-145*
O=C(NCCc1cccs1)c1cccs1	-147*
Cc1ccc(Nc2cccccc2=O)cc1	-101*
COc1ccc([C@@H]2[C@@H]3C(=O)N(C(C)(C)C)C(=O)[C@@H]3[C@]3(Cc4ccccc4)C(=O)N(c4cccc(C)c4)C(=O)N23)cc1	-63*
CSc1nnc2c(n1)c(C)nn2-c1ccc(C)cc1	-180*
Cc1ccc(-c2nc3ccccc3o2)cc1NC(=S)NC(=O)c1cccs1	-75*
CCC(=O)Nc1nonc1-c1nc2ccccc2n1Cc1cccc2ccccc12	67
SMILES	aSyn 5UTR act
CC(C)(C)Cc1nnc(NC(=O)CSc2ccccc2)s1	-137*
O=C(N/N=C/c1ccc(OCc2ccccc2)cc1)c1cccs1	-116*
COc1cccc(NC(=O)c2oc3ccccc3c2NC(C)=O)c1	-121*
NC(=O)c1c(NC(=O)c2cccnc2)sc2c1CCCC2	-221*
O=C(/C=C\Nc1ccc2c(c1)OCO2)c1cccs1	-147*
O=C(/C=C/c1ccc(Cl)cc1Cl)c1ccc[nH]1	-139*
COc1ccccc1/C=C/c1nc2ccccc2c(=O)o1	-107*
O=c1cc(NS(=O)(=O)c2ccccc2)nc(SCc2ccccc2Cl)[nH]1	58
COc1cccc(NC(=O)CCC(=O)Nc2ccc3nc(N4CCOCC4)cc(C)c3c2)c1	-149*
Oc1ccccc1/C=N/NC(=S)NC1CC2CCC1C2 (stereo unspecified)	-83*
C=COCCNC(=O)Nc1ccc(Cl)c(Cl)c1	-127*
CC(C)Oc1cccc(C(=O)C2CCCN(C(=O)CCc3cnn(C)c3)C2)c1 (stereo unspecified)	-77*
COc1ccc(OC)c(CNc2ccc3c(c2)CCC3)c1	-118*
COc1ccnc(Oc2ccc(C)cc2)c1C#N	-81*
O=C(OCC(F)(F)F)c1cccc(COc2ccc3ccccc3c2)c1	107
S=C(c1ccc(-c2ccccc2Cl)o1)N1CCOCC1	-137*
C/C(=N\OC(=O)NC(C)C)c1sc(-c2ccc(Cl)cc2)nc1C	-154*
CC(C)Cc1nnc(NC(=O)Nc2ccccc2)s1	-115*
COc1ccc(C(=O)n2c(-c3ccco3)nc3ccccc32)cc1	-100*
Fc1ccc2nc(Nc3nc4cc5c(cc4s3)OCO5)sc2c1	-232*
Cc1snc(SCC(=O)c2ccc(Cl)cc2)c1C#N	-140*
CS(=O)(=O)c1ccc2nc(NC(=O)Nc3cccc(Cl)c3)sc2c1	-85*
N#C/C(=C\c1ccc(Sc2ccccc2)o1)c1nc2ccccc2[nH]1	-219*
Cc1ccc(S(=O)(=O)/N=C(/NC(=S)Nc2ccccc2)c2ccccc2)cc1	-126*
COc1ccc(NC(=O)Nc2ccc(N(C)C)cc2)cc1	-124*
SMILES	aSyn 5UTR act
CC1CCN(c2ccc(NC(=O)c3cccnc3)cc2)CC1	-149*
COc1ccc(-c2noc(-c3cccnc3)n2)cc1OC	-159*
COc1cc(SC)ccc1C(=O)Nc1ncc(C)s1	98
COc1ccc(C(=O)COC(=O)c2cccc(-n3cnnn3)c2)c(OC)c1	-104*
C/C(=N\NC(=O)c1c(C)nc2ccccn12)c1ccc(C(C)(C)C)cc1	-98*
c1cnc(SCCCOc2ccc3ccccc3c2)nc1	-68*
O=[N+]([O-])c1nn(-c2ccc3c(c2)OCCO3)n(O)c1=NC1CCCC1	-108*
CC(C)CCOCC(=O)Nc1cccc(C(=O)O)c1	-73*
Fc1ccc(-c2nc(-c3cccs3)no2)cc1	-134*
CCc1ccc(OCCCCCn2ccnc2)cc1	-66*
CCn1cc([N+](=O)[O-])c(C(=O)Nc2ccc3c(c2)OCCO3)n1	-69*
COc1ccc(OCCCC(=O)Nc2ccc3c(c2)OCCO3)cc1	-132*
COc1ccccc1NC(=O)c1cc2ccccc2o/c1=N\O	-129*

Screening data from PubChem.
